# Reference: PubChem BioAssay (NCATS)
# Inconclusive results are not listed. Entries that show only a call come without a potency. Active and inactive are the calls of the source. The call rests on the fitted dose curve; in most records, active means well fitted inhibition curve with a large enough effect; inconclusive means small, poorly fitted or top-dose-only effect; inactive means no such curve, though single readings can be large or run the other way.
# Assay: Counterscreen for APE1 Inhibitors: Fluorescent Dye Displacement Validation Assay (AID 1707)
# Settings: fluorescent dye displacement from DNA; series mostly up to 57.1 µM
# Text: In order to distinguish true inhibitors of DNA-processing enzymes from promiscuous DNA-binding compounds among screening assay hits, we developed a homogeneous and miniaturized assay based on fluorescent dye displacement test as originally described by Tse and Boger (Accounts of Chemical Research (2004) 37: 61-69). The assay is based on the strong enhancement of fluorescence when Thiazole Orange (ThO) binds to double-stranded DNA: conversely, in the presence of a DNA-binding compound, Thiazole Orange is displaced from the DNA and its fluorescence is reduced.
# Buffer. 50 mM Tris-HCl (pH7.5) containing 50mM NaCl, 2 mM MgCl2, and 0.01% Tween-20.
# Buffer containing 250 nM ThO in columns 3 and 4 as negative control (no dsDNA).
# Reaction mixture: 250 nM ThO and 50 nM dsDNA at final concentration dispensed throughout the plate: in columns 1, 2, 5-48. Column 1 is neutral (100% activity).
# 5''TAMRA- TC ACC FTC GTA CGA CTC
# 3'' AG TGG GAG CAT GCT GAG
# where F denotes tetrahydrofuran.
# Control: Pintool transfer of control compound WB64 (W4761, Sigma-Aldrich) to column 2 of all assay plates as a two-fold 16-point dilution in duplicate (concentration range 5.75 uM - 0.175 nM).
# Four uL of reaction mixtures were dispensed to 1536-well Greiner black solid bottom plates. Compounds (23 nL) were transferred […] in order to measure the endpoint fluorescence using 480 nm excitation and 540 nm emission fluorescence protocol.
# Potency means the concentration at half of the fitted maximal effect.
row,Compound,Potency
1,CC[C@H]1CN2CCc3cc(OC)c(OC)cc3[C@@H]2C[C@@H]1C[C@H]1NCCc2cc(OC)c(OC)cc21,inactive
2,NC(=O)c1ncn([C@@H]2O[C@H](CO)[C@@H](O)[C@H]2O)n1,inactive
3,CNCC(O)c1ccc(O)c(O)c1 (stereo not given),inactive
4,CNCCCC1c2ccccc2C=Cc2ccccc21,inactive
5,C[C@H]1O[C@@H](n2cc(F)c(=O)[nH]c2=O)[C@H](O)[C@@H]1O,inactive
6,CC(=O)OCC(=O)[C@@]1(O)CC[C@H]2[C@@H]3CCC4=CC(=O)CC[C@]4(C)[C@H]3C(=O)C[C@@]21C,inactive
7,CCCn1cnc2c1c(=O)n(CCCCC(C)=O)c(=O)n2C,inactive
8,CSc1ccc2c(c1)N(CCC1CCCCN1C)c1ccccc1S2 (stereo not given),inactive
9,CNCCC(Oc1ccc(C(F)(F)F)cc1)c1ccccc1 (stereo not given),inactive
10,CC(CN1c2ccccc2Sc2ccccc21)N(C)C (stereo not given),inactive
11,CNC(=O)Oc1ccc2c(c1)[C@]1(C)CCN(C)[C@@H]1N2C,inactive
12,C=Cc1c(C)c2cc3[nH]c(cc4nc(cc5nc(cc1[nH]2)C(C)=C5CCC(=O)O)C(CCC(=O)O)=C4C)c(C)c3C=C,7.94 µM (active)
13,CN(C)CC[C@@H](c1ccc(Cl)cc1)c1ccccn1,inactive
14,C#CCN(C)Cc1ccccc1,inactive
15,CCCCCCCCCCCCCCCC(=O)NCCO,inactive
16,CC(CN(C)C)CN1c2ccccc2CCc2ccccc21 (stereo not given),inactive
17,CN1CCN(C2Cc3ccccc3Sc3ccc(Cl)cc32)CC1 (stereo not given),inactive
18,NC(N)=NCCC[C@H](N)C(=O)O,inactive
19,CC(C)(C(=O)O)c1ccc(C(O)CCCN2CCC(C(O)(c3ccccc3)c3ccccc3)CC2)cc1 (stereo not given),inactive
20,N=c1c[n+](N2CCOCC2)[n-]o1,inactive

row,Compound,Potency
1,CN(C)CCOC(C)(c1ccccc1)c1ccccn1 (stereo not given),inactive
2,C[C@]12CC[C@@H]3c4ccc(O)cc4CC[C@H]3[C@@H]1CCC2=O,inactive
3,CN(C)CCCN1c2ccccc2Sc2ccc(Cl)cc21,inactive
4,OCc1cc(C(O)CNCCCCCCOCCCCc2ccccc2)ccc1O (stereo not given),inactive
5,CSc1ccc2c(c1)C(N1CCN(C)CC1)Cc1ccccc1S2 (stereo not given),inactive
6,CC(C)NC[C@H](O)c1ccc(O)c(O)c1,inactive
7,C[C@](N)(Cc1ccc(O)cc1)C(=O)O,inactive
8,CN(C)CCCN1c2ccccc2CCc2ccccc21,inactive
9,COC(=O)C1=C(C)NC(C)=C(C(=O)OC)C1c1ccccc1[N+](=O)[O-],inactive
10,CCN(CC)CCOC(=O)C1(C2CCCCC2)CCCCC1,inactive
11,CCN(CC)CCNC(=O)c1cc(Cl)c(N)cc1OC,inactive
12,NC1CCN(c2cccc(Cl)n2)CC1,inactive
13,CC(C)(C)c1onc(OCP(=O)(O)O)c1CC(N)C(=O)O (stereo not given),inactive
14,Nc1cc(=O)[nH]c(N)n1,inactive
15,CC1=C(/C=C/C(C)=C/C=C/C(C)=C/C(=O)O)C(C)(C)CCC1,inactive
16,CC1=C(CC(=O)O)c2cc(F)ccc2/C1=C\c1ccc(S(C)(=O)=O)cc1,inactive
17,CC1=C(CC(=O)O)c2cc(F)ccc2/C1=C\c1ccc(S(C)=O)cc1 (stereo not given),inactive
18,CC(C)C(=O)c1c(C(C)C)nn2ccccc12,inactive
19,COc1ccc(Cl)cc1C(=O)NCCc1ccc(S(=O)(=O)NC(=O)NC2CCCCC2)cc1,inactive
20,CN(C)CCC=C1c2ccccc2CCc2ccccc21,inactive
